The values that follow come from paper PMC7862700, “An all-to-all approach to the identification of sequence-specific readers for epigenetic DNA modifications on cytosine”.

Holding throughout (assay): DAPPL (digital affinity profiling via proximity ligation, sequencing); 10 mM Tris-HCl pH 7.5, 50 mM NaCl, 1 mM DTT, 4% glycerol, room temperature, 30 min; GST-TFs on glutathione beads, 16-mer random dsDNA library, 0.1% formaldehyde crosslink after washing; high values mean tight binding
In test [1] the target is T1, FEV (Homo sapiens, UniProt Q99581 1-238).
T1 sequence: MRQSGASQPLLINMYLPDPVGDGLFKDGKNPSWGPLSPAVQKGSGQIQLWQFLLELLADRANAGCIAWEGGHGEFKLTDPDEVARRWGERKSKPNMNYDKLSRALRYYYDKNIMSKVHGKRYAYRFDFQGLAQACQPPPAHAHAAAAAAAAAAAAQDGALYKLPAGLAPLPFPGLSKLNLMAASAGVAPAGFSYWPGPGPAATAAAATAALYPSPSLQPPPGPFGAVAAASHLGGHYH
To be noted: protein: recombinant; tags: N-terminal GST; dsDNA, one strand shown. In outline:
(§1)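 A tag-only sample was pooled with DNA-barcoded human transcription factors that had been expressed in yeast as GST fusions and captured on glutathione beads. The pools were incubated for 30 min at room temperature with 200 nmole of a random double-stranded 16-mer DNA library in Tris/NaCl/DTT/glycerol buffer, then washed, crosslinked with 0.1% formaldehyde, proximity-ligated (BsaI/T4 ligase, 1 h, 37 °C), PCR-amplified and sequenced on an Illumina NextSeq500. Binding signal is each hexamer's read frequency for a factor divided by its frequency for the tag-only sample.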

Test [2] deals with ETV5 (Homo sapiens, UniProt P41161 1-510). To be noted: protein: recombinant; tags: N-terminal GST; dsDNA, one strand shown. In outline:
as §1

The target of test [3] is HSF1 (Homo sapiens, UniProt Q00613 1-529). Conditions: protein: recombinant; tags: N-terminal GST; chain copies: 3; dsDNA, one strand shown. In outline: as §1
HSF1, sequence (Q00613 whole entry): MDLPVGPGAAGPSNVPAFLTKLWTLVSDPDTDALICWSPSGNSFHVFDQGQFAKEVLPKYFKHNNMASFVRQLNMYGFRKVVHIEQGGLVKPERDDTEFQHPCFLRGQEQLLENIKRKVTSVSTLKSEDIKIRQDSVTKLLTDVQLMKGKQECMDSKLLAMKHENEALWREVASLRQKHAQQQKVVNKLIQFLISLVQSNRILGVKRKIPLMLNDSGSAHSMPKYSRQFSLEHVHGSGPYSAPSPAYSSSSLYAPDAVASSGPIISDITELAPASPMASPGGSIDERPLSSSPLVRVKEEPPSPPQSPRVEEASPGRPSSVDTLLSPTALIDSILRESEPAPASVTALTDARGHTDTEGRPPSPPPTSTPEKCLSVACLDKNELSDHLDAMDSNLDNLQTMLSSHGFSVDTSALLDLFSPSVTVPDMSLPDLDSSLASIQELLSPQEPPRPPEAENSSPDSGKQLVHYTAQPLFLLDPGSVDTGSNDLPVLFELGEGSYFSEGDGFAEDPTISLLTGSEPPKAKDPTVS
The target in test [4] is T2, SPIC (Homo sapiens, UniProt Q8N5J4 1-248).
T2 sequence: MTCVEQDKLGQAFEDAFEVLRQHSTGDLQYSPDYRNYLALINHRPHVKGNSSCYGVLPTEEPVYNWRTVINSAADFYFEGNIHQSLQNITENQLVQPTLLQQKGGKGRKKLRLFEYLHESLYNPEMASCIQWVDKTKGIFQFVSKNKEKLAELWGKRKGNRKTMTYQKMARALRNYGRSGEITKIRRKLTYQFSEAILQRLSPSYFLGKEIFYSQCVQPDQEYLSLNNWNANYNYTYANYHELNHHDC
Conditions: protein: recombinant; tags: N-terminal GST; dsDNA, one strand shown. In outline:
as §1

Test [5] has as its target ELF4 (Homo sapiens, UniProt Q99607 1-663). To be noted: protein: recombinant; tags: N-terminal GST; dsDNA, one strand shown. In outline:
as §1

Test [6] concerns the target T3, ELK4 (Homo sapiens, UniProt P28324-2 1-405).
T3 sequence: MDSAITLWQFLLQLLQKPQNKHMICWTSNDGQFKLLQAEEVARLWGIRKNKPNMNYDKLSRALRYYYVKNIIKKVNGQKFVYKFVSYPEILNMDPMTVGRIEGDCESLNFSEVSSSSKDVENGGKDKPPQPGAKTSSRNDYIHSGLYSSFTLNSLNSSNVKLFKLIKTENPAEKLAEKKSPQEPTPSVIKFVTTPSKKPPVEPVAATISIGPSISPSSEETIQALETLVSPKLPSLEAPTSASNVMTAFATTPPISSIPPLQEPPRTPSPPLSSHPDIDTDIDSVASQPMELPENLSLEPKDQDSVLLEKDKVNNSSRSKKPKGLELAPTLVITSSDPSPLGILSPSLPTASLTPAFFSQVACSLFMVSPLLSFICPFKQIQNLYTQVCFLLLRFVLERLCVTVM
To be noted: protein: recombinant; tags: N-terminal GST; dsDNA, one strand shown. In outline: as §1

Test [7] has as its target T4, ETV2 (Homo sapiens, UniProt O00321 1-342).
T4 sequence: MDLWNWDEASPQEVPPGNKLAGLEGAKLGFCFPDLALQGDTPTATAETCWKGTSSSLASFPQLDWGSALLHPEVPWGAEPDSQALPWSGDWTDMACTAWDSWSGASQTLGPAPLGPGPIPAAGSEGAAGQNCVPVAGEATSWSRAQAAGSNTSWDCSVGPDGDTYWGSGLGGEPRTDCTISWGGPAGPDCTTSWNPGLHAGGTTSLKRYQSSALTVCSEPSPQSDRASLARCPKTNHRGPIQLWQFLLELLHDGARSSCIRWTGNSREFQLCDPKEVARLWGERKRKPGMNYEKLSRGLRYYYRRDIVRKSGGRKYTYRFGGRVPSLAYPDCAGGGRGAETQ
Conditions: protein: recombinant; tags: N-terminal GST; dsDNA, one strand shown. In outline:
as §1

Test [8] has as its target T5, ELF3 (Homo sapiens, UniProt P78545 1-371).
T5 sequence: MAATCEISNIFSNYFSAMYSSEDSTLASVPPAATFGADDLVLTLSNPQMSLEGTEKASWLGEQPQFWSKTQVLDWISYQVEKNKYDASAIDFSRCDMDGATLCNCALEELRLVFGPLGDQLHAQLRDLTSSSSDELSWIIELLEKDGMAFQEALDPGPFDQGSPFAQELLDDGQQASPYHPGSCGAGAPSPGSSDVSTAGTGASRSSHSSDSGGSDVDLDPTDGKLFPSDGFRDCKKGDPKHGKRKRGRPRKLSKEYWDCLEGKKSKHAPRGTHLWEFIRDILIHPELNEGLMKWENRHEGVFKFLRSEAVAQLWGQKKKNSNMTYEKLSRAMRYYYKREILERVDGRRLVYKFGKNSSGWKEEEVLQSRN
To be noted: protein: recombinant; tags: N-terminal GST; dsDNA, one strand shown. In outline: as §1

Test [9] deals with CRX (Homo sapiens, UniProt O43186 1-299). To be noted: protein: recombinant; tags: N-terminal GST; dsDNA, one strand shown. In outline: as §1
CRX, sequence (O43186 whole entry): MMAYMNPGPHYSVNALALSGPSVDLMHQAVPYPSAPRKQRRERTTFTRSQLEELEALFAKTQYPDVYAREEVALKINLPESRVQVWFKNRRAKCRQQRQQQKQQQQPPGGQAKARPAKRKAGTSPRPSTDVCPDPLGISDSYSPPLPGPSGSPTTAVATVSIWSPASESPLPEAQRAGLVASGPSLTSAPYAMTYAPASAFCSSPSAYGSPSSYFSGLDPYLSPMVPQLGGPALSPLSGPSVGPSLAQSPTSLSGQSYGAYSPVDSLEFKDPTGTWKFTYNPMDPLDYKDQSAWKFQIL
Test [10] has as its target ETV1 (Homo sapiens, UniProt P50549 1-477). To be noted: protein: recombinant; tags: N-terminal GST; dsDNA, one strand shown. In outline:
as §1

Test [11] concerns the target T6, ERF (Homo sapiens, UniProt P50548 1-548).
T6 sequence: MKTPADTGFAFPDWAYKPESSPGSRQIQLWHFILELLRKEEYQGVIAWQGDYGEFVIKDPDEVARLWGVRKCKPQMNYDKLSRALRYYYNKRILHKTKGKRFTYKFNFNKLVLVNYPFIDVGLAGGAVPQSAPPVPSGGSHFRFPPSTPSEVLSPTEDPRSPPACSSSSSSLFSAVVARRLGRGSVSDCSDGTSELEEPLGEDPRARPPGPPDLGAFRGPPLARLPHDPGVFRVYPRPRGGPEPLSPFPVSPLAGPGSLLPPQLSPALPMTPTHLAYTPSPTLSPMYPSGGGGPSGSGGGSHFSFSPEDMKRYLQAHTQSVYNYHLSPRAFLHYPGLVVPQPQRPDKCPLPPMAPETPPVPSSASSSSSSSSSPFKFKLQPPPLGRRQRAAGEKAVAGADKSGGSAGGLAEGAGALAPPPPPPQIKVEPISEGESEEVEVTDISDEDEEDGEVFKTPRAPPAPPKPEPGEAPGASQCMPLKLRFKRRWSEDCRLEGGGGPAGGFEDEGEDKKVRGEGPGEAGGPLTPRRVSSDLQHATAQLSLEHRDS
Conditions: protein: recombinant; tags: N-terminal GST; dsDNA, one strand shown. In outline: as §1

For test [12], the target named is T7, ETV3L (Homo sapiens, UniProt Q6ZN32 1-361).
T7 sequence: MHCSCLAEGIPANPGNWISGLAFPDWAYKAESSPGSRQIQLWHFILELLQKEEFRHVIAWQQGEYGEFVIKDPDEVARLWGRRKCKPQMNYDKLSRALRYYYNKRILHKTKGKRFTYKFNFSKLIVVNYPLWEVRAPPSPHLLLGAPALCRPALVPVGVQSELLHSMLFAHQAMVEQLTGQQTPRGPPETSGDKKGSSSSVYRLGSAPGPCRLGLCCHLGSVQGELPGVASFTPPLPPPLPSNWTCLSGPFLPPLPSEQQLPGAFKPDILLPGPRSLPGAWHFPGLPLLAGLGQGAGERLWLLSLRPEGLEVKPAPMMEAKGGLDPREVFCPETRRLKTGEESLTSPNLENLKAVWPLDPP
Conditions: protein: recombinant; tags: N-terminal GST; dsDNA, one strand shown. In outline: as §1

Test [13] deals with T8, ETS2 (Homo sapiens, UniProt P15036 1-469).
T8 sequence: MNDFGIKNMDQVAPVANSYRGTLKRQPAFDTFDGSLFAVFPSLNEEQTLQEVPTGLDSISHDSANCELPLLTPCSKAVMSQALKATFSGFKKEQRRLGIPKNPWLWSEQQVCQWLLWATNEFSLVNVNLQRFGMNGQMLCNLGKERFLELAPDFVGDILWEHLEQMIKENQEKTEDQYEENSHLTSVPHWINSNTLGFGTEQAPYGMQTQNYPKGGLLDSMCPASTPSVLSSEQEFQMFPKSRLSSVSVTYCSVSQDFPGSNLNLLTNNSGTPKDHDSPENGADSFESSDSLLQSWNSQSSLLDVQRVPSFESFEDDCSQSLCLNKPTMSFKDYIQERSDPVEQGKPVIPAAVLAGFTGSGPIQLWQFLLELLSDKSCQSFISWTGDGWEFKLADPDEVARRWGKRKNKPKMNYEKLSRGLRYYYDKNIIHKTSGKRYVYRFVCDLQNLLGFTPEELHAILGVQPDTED
To be noted: protein: recombinant; tags: N-terminal GST; dsDNA, one strand shown. In outline:
as §1

The target of test [14] is T9, SPDEF (Homo sapiens, UniProt O95238 1-335).
T9 sequence: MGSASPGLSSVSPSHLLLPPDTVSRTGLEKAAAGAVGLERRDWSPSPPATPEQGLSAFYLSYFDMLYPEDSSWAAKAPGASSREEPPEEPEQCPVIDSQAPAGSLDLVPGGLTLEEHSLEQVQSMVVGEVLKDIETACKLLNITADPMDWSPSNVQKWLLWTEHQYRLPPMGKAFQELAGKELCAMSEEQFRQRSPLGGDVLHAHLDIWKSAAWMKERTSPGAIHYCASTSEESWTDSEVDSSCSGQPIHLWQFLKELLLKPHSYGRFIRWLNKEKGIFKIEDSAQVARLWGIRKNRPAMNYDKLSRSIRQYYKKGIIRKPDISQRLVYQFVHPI
To be noted: protein: recombinant; tags: N-terminal GST; dsDNA, one strand shown. In outline: as §1

Test [15] has as its target T10, ETV7 (Homo sapiens, UniProt Q9Y603 1-341).
T10 sequence: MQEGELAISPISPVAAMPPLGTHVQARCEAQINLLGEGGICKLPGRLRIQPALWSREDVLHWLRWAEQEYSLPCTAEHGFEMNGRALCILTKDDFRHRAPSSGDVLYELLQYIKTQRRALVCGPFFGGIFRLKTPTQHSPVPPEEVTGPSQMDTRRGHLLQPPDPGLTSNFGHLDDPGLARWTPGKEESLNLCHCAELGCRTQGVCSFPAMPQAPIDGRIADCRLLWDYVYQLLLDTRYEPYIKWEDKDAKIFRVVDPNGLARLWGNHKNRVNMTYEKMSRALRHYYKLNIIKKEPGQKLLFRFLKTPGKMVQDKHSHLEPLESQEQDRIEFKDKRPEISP
To be noted: protein: recombinant; tags: N-terminal GST; dsDNA, one strand shown. In outline:
as §1

Test [16] has as its target T11, ELF5 (Homo sapiens, UniProt Q9UKW6-2 1-255).
T11 sequence: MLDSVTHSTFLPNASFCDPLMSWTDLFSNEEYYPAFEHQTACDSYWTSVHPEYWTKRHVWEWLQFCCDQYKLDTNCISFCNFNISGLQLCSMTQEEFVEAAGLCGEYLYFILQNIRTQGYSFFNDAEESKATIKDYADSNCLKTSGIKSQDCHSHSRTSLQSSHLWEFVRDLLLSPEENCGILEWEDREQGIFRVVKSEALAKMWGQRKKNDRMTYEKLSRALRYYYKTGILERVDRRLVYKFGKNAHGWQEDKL
To be noted: protein: recombinant; tags: N-terminal GST; dsDNA, one strand shown. In outline:
as §1

Test [17] addresses T12, ETV3 (Homo sapiens, UniProt P41162-2 1-143).
T12 sequence: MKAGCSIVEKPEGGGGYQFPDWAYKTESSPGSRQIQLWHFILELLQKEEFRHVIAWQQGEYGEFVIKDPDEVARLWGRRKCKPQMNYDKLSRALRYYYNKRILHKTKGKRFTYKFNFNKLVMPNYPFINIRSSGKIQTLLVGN
Conditions: protein: recombinant; tags: N-terminal GST; dsDNA, one strand shown. In outline:
as §1

The target in test [18] is ETV6 (Homo sapiens, UniProt P41212 1-452). To be noted: protein: recombinant; tags: N-terminal GST; dsDNA, one strand shown. In outline:
as §1

ETV5, sequence (P41161 whole entry): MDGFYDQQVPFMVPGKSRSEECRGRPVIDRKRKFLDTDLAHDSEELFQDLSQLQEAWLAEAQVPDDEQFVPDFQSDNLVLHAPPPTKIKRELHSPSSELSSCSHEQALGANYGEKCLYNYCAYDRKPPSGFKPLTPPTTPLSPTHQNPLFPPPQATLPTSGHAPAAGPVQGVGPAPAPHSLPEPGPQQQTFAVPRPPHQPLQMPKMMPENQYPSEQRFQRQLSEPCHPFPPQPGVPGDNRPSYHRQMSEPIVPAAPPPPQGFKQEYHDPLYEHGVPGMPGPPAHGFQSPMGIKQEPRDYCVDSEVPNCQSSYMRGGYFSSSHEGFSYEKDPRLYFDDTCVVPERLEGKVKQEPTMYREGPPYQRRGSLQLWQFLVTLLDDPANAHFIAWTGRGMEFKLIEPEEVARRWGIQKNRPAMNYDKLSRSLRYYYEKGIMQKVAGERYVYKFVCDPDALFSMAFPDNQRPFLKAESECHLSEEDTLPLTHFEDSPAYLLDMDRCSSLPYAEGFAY
ETV1, sequence (P50549 whole entry): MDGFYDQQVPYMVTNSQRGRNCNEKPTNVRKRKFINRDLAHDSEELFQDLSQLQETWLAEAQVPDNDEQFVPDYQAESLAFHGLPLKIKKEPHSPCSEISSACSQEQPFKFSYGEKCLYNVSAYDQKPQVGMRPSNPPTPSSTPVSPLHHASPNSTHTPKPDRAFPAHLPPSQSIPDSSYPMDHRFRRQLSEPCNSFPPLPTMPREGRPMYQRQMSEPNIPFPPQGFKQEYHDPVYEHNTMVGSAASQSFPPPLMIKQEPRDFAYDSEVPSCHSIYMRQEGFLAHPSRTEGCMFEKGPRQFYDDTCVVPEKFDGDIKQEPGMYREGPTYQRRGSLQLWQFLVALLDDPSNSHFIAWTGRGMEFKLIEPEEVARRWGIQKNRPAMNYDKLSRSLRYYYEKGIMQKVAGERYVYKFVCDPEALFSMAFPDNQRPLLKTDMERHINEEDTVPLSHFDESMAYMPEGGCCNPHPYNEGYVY
ETV6, sequence (P41212 whole entry): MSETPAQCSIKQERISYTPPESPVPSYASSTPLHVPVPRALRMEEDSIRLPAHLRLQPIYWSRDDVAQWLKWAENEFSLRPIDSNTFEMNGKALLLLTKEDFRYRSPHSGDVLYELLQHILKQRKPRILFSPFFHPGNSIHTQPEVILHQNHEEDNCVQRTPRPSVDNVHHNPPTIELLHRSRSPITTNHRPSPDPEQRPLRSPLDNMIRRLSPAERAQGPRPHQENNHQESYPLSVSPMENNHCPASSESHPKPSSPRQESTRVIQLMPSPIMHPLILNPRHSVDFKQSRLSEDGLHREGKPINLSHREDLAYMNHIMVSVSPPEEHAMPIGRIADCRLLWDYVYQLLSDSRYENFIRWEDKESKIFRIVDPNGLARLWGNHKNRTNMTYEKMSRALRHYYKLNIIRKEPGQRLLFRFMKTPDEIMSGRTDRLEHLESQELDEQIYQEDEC
ELF4, sequence (Q99607 whole entry): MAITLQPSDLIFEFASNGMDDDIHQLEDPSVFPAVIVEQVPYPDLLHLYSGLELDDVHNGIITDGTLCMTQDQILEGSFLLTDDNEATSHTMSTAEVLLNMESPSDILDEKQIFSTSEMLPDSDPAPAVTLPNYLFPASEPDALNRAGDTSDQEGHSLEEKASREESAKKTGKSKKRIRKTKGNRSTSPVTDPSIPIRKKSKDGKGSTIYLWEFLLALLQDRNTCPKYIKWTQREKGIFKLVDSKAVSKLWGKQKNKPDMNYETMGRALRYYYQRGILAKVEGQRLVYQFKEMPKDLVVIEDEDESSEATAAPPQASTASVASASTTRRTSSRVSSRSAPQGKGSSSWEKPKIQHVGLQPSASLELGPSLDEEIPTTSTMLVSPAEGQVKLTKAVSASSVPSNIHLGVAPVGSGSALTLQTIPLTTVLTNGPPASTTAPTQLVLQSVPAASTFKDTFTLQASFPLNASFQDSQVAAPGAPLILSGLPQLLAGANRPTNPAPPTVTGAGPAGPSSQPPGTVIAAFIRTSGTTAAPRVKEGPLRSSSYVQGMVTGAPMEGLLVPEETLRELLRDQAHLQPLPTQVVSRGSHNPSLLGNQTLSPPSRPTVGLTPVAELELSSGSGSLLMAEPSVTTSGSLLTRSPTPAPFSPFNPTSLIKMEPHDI

For the sequence CTCACA, the binding signal in [1] was 1.44 fold enrichment (6-mer frequency, TF over GST control); in test [2] it was 1.31 fold enrichment (6-mer frequency, TF over GST control); in test [3] it was 1.08 fold enrichment (6-mer frequency, TF over GST control); in test [4], 1.23 fold enrichment (6-mer frequency, TF over GST control); in test [5], 1.32 fold enrichment (6-mer frequency, TF over GST control); in test [6], 1.34 fold enrichment (6-mer frequency, TF over GST control). Besides, the binding signal in test [7] is 1.35 fold enrichment (6-mer frequency, TF over GST control); in test [8], 1.3 fold enrichment (6-mer frequency, TF over GST control); in [9], 1.12 fold enrichment (6-mer frequency, TF over GST control); in test [10] it was 1.2 fold enrichment (6-mer frequency, TF over GST control); in [11], 1.29 fold enrichment (6-mer frequency, TF over GST control); in test [12], 1.38 fold enrichment (6-mer frequency, TF over GST control). Besides, the binding signal in test [13] was 1.31 fold enrichment (6-mer frequency, TF over GST control); in test [14], 1.33 fold enrichment (6-mer frequency, TF over GST control); in test [15], 1.24 fold enrichment (6-mer frequency, TF over GST control); in test [16], 1.31 fold enrichment (6-mer frequency, TF over GST control); in test [17], 1.3 fold enrichment (6-mer frequency, TF over GST control); in test [18] it was 1.24 fold enrichment (6-mer frequency, TF over GST control).
